Test results reported in the supplement of paper PMC11732987, “Enantioselective OTUD7B fragment discovery through chemoproteomics screening and high-throughput optimisation” (Communications Chemistry, 2025).

Assays:
Assay in all cases: log2 ratio of Biotin-Ahx-Ub-VS probe labelling (fragment/DMSO); higher = less target engagement (more negative = stronger competition), active = hit call of the paper (q ≤ 0.05, log2 ratio ≤ -1)
Conditions in all cases: compound concentration: 200 uM; treatment time: 3 h
USP42 = biological target: T1, USP42 (UniProt Q9H9J4)
T1 sequence (whole entry): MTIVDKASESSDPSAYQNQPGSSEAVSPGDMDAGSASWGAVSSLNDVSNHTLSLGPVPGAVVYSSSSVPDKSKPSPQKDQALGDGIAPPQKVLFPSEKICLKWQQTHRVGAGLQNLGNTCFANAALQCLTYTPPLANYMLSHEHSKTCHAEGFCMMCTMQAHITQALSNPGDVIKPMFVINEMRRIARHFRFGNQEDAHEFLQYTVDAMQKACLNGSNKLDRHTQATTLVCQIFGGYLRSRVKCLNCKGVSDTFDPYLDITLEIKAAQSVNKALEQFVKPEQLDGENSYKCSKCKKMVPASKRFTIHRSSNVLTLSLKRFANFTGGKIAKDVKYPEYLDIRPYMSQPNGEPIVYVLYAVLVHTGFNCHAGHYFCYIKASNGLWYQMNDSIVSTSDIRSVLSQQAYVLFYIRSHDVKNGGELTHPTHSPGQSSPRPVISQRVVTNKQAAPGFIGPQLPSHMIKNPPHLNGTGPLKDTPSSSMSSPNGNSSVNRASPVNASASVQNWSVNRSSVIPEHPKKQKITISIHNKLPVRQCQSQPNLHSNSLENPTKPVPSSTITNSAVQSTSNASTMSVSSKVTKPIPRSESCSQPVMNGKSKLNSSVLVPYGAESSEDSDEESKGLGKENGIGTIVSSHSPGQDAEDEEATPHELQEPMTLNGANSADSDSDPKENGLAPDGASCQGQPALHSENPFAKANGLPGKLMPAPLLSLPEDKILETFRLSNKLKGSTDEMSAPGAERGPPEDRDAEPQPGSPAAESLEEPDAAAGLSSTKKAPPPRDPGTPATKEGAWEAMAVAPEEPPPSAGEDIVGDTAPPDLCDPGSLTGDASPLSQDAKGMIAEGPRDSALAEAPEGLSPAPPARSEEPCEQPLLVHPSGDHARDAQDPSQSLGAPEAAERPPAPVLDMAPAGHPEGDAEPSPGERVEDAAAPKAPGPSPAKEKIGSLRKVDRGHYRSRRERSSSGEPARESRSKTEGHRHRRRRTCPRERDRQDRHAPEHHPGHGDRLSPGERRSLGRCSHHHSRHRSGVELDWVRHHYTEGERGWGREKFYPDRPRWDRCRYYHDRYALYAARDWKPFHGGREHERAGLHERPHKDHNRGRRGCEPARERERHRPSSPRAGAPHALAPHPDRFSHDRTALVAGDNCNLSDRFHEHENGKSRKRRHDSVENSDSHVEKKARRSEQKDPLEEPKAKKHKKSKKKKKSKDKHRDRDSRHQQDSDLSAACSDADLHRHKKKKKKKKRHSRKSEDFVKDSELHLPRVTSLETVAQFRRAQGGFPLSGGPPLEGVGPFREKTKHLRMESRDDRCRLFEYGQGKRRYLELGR
How it was run: (§1)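 Lysate from HEK293T cells, 495 µg per sample in Tris/CHAPS/IGEPAL buffer with protease inhibitors, was treated for 3 h in triplicate with fragment at 200 µM or vehicle. Biotin-Ahx-Ub-VS was next added at 0.5 µM final for 1 h. The labelled DUBs were enriched with NeutrAvidin, digested with LysC and trypsin, and run by diaPASEF LC-MS/MS, with values given as average log2 fragment/vehicle ratios by unpaired t-test on global-median-normalised Spectronaut quantities of proteins with ≥2 unique peptides.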

USP46 = USP46 (UniProt P62068)
How it was run: as §1

USP47 = biological target: T2, USP47 (UniProt Q96K76)
T2 sequence (whole entry): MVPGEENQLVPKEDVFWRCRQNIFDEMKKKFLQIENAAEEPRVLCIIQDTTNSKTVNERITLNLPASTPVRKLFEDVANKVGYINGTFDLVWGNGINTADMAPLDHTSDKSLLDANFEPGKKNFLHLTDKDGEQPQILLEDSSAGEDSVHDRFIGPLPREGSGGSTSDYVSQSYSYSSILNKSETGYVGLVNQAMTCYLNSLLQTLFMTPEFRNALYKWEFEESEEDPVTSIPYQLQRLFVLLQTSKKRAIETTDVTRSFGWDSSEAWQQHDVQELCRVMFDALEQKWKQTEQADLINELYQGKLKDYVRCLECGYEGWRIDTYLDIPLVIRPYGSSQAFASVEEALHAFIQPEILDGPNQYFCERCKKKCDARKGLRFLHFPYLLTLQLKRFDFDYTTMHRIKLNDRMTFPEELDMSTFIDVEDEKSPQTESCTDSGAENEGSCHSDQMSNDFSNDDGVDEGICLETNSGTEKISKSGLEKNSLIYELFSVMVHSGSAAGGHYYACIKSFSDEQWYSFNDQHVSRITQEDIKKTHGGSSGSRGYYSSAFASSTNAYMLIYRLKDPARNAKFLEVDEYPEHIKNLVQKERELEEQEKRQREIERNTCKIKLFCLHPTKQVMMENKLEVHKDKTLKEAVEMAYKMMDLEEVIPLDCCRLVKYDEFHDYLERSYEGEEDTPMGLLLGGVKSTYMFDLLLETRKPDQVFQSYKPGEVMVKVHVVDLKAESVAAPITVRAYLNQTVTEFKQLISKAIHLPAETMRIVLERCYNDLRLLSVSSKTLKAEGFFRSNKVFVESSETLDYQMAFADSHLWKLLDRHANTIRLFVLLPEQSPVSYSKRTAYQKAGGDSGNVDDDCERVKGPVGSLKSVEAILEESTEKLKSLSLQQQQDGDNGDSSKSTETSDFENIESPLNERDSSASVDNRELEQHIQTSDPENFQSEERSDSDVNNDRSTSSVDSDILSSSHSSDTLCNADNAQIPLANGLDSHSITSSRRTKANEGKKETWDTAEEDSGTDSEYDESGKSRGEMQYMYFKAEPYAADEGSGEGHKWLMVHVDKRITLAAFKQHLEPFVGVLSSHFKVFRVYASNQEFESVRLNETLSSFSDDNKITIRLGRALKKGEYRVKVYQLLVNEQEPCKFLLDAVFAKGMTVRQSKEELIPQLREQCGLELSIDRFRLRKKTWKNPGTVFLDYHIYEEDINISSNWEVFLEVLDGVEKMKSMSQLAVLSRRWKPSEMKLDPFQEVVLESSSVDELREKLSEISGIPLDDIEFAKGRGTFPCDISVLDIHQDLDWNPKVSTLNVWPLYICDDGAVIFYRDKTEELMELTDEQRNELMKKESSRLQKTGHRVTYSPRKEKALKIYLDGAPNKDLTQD
How it was run: as §1

USP48 = biological target: T3, USP48 (UniProt Q86UV5)
T3 sequence (whole entry): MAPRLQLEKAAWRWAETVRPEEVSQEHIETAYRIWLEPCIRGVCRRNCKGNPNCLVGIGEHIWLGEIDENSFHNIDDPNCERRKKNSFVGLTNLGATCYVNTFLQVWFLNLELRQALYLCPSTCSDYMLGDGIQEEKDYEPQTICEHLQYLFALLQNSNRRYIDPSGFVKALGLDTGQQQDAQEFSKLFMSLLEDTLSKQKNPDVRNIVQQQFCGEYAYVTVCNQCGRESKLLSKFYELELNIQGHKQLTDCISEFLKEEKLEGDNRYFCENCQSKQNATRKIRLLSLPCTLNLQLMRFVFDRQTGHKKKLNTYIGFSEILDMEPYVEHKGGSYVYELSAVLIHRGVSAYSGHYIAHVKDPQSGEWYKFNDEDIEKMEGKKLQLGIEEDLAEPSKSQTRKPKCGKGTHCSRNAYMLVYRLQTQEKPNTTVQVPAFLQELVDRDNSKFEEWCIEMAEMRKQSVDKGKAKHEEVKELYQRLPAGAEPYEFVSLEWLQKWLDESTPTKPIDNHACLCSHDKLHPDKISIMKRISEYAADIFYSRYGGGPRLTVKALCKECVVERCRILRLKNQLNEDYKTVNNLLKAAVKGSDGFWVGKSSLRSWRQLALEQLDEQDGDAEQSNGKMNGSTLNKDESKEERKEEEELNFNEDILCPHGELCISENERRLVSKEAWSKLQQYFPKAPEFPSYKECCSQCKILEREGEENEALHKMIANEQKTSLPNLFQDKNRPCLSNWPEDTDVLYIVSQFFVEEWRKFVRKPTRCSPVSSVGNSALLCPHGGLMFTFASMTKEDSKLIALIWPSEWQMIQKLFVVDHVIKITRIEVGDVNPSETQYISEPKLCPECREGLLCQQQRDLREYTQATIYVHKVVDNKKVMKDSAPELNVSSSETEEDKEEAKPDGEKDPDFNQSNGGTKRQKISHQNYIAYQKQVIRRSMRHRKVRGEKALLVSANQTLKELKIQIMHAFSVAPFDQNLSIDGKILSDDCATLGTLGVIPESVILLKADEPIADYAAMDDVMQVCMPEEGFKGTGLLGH
How it was run: as §1

USP5 = biological target: T4, USP5 (UniProt P45974)
T4 sequence (whole entry): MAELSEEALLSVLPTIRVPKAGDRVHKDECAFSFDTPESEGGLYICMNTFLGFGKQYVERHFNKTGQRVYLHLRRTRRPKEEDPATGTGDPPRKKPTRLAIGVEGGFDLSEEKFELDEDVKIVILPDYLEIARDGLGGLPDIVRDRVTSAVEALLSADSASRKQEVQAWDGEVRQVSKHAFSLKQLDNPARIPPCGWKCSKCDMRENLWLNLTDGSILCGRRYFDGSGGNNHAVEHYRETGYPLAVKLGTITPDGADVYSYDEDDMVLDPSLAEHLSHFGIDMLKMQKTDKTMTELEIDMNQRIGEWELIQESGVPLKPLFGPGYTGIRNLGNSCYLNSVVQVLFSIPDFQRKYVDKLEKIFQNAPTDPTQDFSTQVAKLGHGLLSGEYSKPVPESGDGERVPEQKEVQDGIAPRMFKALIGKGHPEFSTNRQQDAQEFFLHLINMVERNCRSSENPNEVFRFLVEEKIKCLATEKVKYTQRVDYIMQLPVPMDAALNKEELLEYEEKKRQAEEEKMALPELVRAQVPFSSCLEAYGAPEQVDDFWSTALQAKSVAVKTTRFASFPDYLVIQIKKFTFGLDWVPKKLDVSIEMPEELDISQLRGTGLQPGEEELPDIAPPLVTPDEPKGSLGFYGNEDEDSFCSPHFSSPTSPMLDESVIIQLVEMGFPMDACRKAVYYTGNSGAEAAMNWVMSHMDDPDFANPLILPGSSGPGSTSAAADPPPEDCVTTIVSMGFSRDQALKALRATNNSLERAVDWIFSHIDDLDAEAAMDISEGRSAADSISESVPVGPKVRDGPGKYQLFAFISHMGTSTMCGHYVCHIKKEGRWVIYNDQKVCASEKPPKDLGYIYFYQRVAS
How it was run: as §1

USP54 = USP54 (UniProt Q70EL1)
How it was run: as §1

USP7 = USP7 (UniProt Q93009)
How it was run: as §1

USP8 = biological target: T5, USP8 (UniProt P40818)
T5 sequence (whole entry): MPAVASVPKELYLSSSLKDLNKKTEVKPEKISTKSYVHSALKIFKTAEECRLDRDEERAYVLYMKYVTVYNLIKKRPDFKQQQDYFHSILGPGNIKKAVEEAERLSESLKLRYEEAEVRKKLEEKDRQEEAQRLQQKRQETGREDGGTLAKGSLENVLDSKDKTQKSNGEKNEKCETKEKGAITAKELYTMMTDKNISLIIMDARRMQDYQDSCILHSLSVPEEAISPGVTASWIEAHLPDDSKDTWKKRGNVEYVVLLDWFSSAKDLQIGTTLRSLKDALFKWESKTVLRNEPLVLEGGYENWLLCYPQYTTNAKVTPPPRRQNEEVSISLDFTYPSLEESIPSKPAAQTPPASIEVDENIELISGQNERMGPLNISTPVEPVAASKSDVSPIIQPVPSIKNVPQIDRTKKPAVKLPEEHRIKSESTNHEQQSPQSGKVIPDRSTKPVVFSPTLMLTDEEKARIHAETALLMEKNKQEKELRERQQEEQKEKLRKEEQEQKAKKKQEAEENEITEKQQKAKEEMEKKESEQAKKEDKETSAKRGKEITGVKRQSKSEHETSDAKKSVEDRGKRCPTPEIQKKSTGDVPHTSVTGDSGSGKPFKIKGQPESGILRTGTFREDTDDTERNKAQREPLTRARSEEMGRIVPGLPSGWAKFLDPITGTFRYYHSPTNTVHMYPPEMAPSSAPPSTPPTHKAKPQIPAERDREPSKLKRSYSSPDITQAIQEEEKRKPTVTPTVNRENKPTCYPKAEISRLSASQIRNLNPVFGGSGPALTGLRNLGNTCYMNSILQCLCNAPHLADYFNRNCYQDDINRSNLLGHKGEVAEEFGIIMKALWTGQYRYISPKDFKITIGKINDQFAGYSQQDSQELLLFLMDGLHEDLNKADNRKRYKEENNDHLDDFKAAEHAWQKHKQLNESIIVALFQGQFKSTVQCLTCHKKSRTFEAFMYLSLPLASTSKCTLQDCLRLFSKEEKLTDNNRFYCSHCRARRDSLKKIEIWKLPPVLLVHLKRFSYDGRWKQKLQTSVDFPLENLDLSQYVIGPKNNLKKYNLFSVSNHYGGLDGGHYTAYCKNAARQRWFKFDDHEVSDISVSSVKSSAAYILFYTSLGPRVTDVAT
How it was run: as §1

USP9X = USP9X (UniProt Q93008)
How it was run: as §1

UniProt O00487 = biological target: UniProt O00487
How it was run: as §1

Measured: log2 ratio of Biotin-Ahx-Ub-VS probe labelling

USP46, sequence (P62068 whole entry): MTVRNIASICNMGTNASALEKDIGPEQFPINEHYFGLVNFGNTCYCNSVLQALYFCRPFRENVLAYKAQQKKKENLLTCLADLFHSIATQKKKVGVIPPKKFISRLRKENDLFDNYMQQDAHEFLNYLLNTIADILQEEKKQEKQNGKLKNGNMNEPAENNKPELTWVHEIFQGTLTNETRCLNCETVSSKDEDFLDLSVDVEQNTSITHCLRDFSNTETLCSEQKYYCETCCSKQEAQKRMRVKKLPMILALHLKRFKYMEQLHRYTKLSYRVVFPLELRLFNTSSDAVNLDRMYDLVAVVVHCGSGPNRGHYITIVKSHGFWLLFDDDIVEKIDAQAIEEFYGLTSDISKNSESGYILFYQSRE
UniProt O00487, sequence (O00487 whole entry): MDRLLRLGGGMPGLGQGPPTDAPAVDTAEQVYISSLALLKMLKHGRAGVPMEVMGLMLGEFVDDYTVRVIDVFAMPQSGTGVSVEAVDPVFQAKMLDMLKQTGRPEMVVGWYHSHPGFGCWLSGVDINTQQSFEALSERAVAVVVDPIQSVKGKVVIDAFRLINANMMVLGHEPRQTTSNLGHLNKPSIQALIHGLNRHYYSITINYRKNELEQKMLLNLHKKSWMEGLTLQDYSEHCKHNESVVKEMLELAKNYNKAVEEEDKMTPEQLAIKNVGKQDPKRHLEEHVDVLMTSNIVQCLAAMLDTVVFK
USP9X, sequence (Q93008 whole entry): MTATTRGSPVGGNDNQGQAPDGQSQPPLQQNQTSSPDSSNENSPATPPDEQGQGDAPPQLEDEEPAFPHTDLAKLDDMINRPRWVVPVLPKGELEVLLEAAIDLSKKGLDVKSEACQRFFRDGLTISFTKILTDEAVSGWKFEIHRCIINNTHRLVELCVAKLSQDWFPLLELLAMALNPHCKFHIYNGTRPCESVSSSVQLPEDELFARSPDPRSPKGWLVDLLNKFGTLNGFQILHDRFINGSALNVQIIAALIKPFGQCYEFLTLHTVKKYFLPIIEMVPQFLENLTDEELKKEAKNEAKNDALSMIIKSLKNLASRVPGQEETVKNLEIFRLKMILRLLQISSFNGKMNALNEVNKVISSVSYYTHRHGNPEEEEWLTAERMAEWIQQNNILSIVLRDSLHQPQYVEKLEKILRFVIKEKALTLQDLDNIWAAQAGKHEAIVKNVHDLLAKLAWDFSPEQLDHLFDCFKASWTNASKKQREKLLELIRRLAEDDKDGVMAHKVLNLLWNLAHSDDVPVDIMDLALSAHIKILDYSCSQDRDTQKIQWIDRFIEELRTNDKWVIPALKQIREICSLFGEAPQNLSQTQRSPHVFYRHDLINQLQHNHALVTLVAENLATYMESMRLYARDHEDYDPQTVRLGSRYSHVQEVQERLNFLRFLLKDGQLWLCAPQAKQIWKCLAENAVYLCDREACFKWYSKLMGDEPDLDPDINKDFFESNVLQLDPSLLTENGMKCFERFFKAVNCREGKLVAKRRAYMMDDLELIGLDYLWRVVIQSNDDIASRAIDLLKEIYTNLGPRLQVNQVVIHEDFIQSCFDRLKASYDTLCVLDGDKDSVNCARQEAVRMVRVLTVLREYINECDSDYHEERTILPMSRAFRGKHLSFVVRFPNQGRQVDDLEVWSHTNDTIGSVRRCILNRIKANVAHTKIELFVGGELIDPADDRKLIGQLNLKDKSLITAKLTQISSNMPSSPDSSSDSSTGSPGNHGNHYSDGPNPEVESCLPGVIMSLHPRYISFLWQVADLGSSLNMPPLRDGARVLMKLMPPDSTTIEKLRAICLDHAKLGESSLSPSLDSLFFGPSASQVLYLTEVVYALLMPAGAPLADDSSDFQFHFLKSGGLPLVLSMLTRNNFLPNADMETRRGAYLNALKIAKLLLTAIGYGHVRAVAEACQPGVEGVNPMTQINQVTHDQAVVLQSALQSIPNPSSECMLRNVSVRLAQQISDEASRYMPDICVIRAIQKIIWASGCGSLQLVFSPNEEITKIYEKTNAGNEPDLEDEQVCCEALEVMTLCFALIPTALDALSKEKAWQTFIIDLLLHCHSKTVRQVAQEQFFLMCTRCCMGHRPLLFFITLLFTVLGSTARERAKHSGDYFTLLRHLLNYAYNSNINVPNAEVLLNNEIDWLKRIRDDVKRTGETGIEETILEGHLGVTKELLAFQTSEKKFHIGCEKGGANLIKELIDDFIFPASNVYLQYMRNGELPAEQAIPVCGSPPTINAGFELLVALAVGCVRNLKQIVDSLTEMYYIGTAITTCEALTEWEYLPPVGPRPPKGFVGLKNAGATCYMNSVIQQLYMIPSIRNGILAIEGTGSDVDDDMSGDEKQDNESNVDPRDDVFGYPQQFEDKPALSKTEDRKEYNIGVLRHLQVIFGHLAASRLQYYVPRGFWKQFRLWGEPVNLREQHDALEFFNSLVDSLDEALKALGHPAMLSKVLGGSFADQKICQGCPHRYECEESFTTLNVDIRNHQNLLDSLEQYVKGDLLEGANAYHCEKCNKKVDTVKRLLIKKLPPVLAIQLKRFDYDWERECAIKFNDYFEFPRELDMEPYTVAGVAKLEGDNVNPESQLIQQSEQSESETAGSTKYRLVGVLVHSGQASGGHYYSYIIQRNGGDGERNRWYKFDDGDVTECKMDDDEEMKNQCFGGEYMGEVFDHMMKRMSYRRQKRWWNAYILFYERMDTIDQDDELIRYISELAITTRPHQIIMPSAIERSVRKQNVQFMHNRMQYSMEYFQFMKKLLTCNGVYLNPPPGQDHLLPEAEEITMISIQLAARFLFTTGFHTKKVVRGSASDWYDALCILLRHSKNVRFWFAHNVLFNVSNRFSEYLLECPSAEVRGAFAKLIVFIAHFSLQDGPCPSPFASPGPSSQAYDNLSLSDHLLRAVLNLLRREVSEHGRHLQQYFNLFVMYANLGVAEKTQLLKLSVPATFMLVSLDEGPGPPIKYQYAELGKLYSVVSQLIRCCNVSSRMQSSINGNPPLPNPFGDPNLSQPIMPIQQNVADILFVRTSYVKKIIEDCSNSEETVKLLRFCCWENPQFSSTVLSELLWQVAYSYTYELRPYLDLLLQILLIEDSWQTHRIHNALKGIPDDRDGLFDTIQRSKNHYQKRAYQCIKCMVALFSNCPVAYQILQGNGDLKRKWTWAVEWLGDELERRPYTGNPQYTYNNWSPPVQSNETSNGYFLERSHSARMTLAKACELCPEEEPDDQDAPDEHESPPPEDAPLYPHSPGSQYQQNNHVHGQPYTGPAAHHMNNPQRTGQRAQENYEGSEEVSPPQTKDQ
USP54, sequence (Q70EL1 whole entry): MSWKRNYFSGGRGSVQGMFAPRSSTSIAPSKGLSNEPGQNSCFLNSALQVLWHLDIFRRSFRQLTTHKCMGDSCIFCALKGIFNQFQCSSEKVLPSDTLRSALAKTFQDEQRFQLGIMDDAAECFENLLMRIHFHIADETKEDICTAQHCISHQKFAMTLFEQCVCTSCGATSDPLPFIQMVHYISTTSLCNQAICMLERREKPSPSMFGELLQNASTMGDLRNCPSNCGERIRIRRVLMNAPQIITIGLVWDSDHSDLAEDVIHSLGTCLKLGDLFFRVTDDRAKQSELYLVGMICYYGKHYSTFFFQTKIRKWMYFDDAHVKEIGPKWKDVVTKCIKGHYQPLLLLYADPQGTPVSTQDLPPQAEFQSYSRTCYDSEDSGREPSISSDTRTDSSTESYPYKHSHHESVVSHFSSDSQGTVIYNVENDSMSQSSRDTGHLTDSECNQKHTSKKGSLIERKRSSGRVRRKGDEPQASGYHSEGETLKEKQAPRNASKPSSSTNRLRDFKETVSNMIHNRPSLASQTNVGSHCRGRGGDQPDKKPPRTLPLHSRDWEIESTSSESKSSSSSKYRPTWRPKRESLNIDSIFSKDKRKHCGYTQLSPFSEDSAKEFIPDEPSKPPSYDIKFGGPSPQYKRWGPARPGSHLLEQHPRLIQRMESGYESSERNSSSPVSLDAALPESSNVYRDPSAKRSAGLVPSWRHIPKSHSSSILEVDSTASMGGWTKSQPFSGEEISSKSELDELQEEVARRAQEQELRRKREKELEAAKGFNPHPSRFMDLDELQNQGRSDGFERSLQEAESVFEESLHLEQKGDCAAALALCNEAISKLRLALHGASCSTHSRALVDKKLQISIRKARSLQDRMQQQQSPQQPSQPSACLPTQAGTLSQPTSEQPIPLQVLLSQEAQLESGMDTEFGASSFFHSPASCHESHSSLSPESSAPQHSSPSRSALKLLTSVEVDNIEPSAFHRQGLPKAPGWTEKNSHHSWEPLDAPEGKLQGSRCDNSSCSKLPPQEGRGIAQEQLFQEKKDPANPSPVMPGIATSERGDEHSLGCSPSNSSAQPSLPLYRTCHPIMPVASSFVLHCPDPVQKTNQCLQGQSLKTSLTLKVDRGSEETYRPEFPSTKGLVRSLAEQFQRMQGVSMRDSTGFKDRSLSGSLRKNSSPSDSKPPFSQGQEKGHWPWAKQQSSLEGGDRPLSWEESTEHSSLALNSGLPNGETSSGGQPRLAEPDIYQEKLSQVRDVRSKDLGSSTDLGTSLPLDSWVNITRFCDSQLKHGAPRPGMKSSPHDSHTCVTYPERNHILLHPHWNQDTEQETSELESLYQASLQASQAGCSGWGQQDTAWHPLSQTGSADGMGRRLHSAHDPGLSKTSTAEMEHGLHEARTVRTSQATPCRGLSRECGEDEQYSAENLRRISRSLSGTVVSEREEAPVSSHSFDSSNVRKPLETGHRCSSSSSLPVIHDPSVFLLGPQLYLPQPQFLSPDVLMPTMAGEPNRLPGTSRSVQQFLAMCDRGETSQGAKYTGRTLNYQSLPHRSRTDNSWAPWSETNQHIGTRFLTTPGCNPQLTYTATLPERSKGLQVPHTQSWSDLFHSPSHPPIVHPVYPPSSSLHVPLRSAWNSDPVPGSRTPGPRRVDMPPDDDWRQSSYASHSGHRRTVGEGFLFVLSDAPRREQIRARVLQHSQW

Cl.O=C(CCl)N1CCn2ncc(O)c2C1
inactive: USP42 -0.139 | USP46 -0.686 | USP47 -0.0187 | USP48 -0.559 | USP5 0.0938 | USP54 0.44 | USP7 -0.81 | USP8 -0.577 | USP9X -0.396 | UniProt O00487 -0.395

CC(c1ccccc1)N(C)C(=O)CCl (stereo not given)
inactive: USP42 -0.0241 | USP46 -0.161 | USP47 0.0295 | USP48 -0.407 | USP5 0.359 | USP54 0.0889 | USP7 -0.735 | USP8 -0.0666 | USP9X -0.115 | UniProt O00487 -0.0533

O=C(CCl)N1CCCC1c1ccsc1 (stereo not given)
inactive: USP42 -0.371 | USP46 -0.105 | USP47 -0.389 | USP48 -0.959 | USP5 0.45 | USP54 0.559 | USP7 -0.795 | USP8 -0.441 | USP9X -0.231 | UniProt O00487 -0.138

O=C(CCl)N1CCC[C@@H]1c1ccon1
inactive: USP42 0.00575 | USP46 -0.0791 | USP47 -0.264 | USP48 -0.779 | USP5 -0.0234 | USP54 0.591 | USP7 -0.78 | USP8 -0.331 | USP9X -0.32 | UniProt O00487 -0.227
